PubChem BioAssay AID1159580 (chemical genetic matrix, 2015)
Out of some 5,500 compounds screened, about 2,000 (36%) were called active. Roughly 18% stayed inconclusive and do not appear here. No stated cut-off is given here; in the data, active means normalized growth mostly below about 0.91 (no sharp cut-off); inconclusive means no clear call, values can overlap the other calls; inactive means mostly above about 0.92. The list shows a part of the results.

Assay: chemical genetic growth profiling, strain panel (AID 1159580);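 further: tested at 20 µM; growth read once vehicle control cultures reached saturation at 30 °C; 1 = growth at the plate median or of vehicle wells; lower values mean less growth of the strain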
Conditions: S. cerevisiae deletion strains, growth OD

Measured: normalized growth

COC(=O)c1cc(I)c(OC(C)=O)c(I)c1
inactive: locus YAR019C, strain CDC15, hits give low values 0.952 | locus YBL105C, strain PKC1, hits give low values 0.958 | locus YBR135W, strain CKS1, hits give low values 0.944 | locus YBR136W, strain MEC1, hits give low values 0.958 | locus YBR160W, strain CDC28, hits give low values 0.959 | locus YDL017W, strain CDC7, hits give low values 0.961 | locus YDL028C, strain MPS1, hits give low values 0.961 | locus YDL101C, strain DUN1, hits give low values 0.935 | locus YDL108W, strain KIN28, hits give low values 0.955 | locus YDL132W, strain cdc53, hits give low values 0.939 | locus YDL214C, strain PRR2, hits give low values 0.929 | locus YDR052C, strain DBF4, hits give low values 0.967 | locus YDR054C, strain cdc34, hits give low values 0.939 | locus YDR226W, strain ADK1, hits give low values 0.951 | locus YDR477W, strain SNF1, hits give low values 0.955 | locus YER123W, strain YCK3, hits give low values 0.905 | locus YER133W, strain GLC7, hits give low values 0.945 | locus YFL009W, strain cdc4, hits give low values 0.952 | locus YFL029C, strain CAK1, hits give low values 0.947 | locus YFR003C, strain YPI1, hits give low values 0.956 | locus YFR019W, strain FAB1, hits give low values 0.94 | locus YFR028C, strain CDC14, hits give low values 0.95 | locus YGR040W, strain KSS1, hits give low values 0.953 | locus YGR052W, strain FMP48, hits give low values 0.967 | locus YGR092W, strain DBF2, hits give low values 0.9 | locus YHR030C, strain SLT2, hits give low values 0.916 | locus YHR079C, strain IRE1, hits give low values 0.973 | locus YHR082C, strain KSP1, hits give low values 0.98 | locus YHR205W, strain SCH9, hits give low values 0.864 | locus YIL147C, strain SLN1, hits give low values 0.966 | locus YJL095W, strain BCK1, hits give low values 0.934 | locus YJL128C, strain PBS2, hits give low values 0.856 | locus YJL157C, strain FAR1, hits give low values 0.945 | locus YJR016C, strain ILV3, hits give low values 0.959 | locus YJR066W, strain TOR1 (second series), hits give low values 0.943 | locus YJR066W, strain TOR1, hits give low values 1.01 | locus YKL048C, strain ELM1, hits give low values 0.913 | locus YKL067W, strain YNK1, hits give low values 0.91 | locus YKL101W, strain HSL1, hits give low values 0.902 | locus YKL193C, strain SDS22, hits give low values 0.942 | locus YKL203C, strain TOR2, hits give low values 1.02 | locus YLR133W, strain CKI1, hits give low values 0.949 | locus YLR403W, strain SFP1, hits give low values 0.935 | locus YML070W, strain DAK1, hits give low values 0.897 | locus YMR001C, strain CDC5, hits give low values 0.947 | locus YMR205C, strain PFK2 (second series), hits give low values 0.925 | locus YMR277W, strain FCP1, hits give low values 0.948 | locus YNL006W, strain LST8, hits give low values 0.951 | locus YNL020C, strain ARK1, hits give low values 0.939 | locus YNL161W, strain CBK1, hits give low values 0.961 | locus YNL183C, strain NPR1, hits give low values 0.958 | locus YNL207W, strain RIO2, hits give low values 0.957 | locus YNL222W, strain SSU72, hits give low values 0.94 | locus YNL307C, strain MCK1 (second series), hits give low values 0.918 | locus YOL078W, strain AVO1, hits give low values 0.952 | locus YOL136C, strain PFK27, hits give low values 0.926 | locus YOR061W, strain CKA2, hits give low values 0.937 | locus YOR119C, strain RIO1, hits give low values 0.991 | locus YOR231W, strain MKK1, hits give low values 0.942 | locus YOR329C, strain SCD5, hits give low values 0.963 | locus YPL031C, strain PHO85, hits give low values 0.949 | locus YPL153C, strain RAD53, hits give low values 0.936 | locus YPL204W, strain HRR25, hits give low values 0.946 | locus YPL209C, strain IPL1, hits give low values 0.95 | locus YPL256C, strain CLN2, hits give low values 0.898 | locus YPR025C, strain CCL1, hits give low values 0.953 | locus YPR106W, strain ISR1, hits give low values 0.92 | locus YPR111W, strain DBF20, hits give low values 0.926 | strain NNK1, hits give low values 0.921 | strain TSCII, hits give low values 0.948
active: locus YLR113W, strain HOG1, hits give low values 0.745
